Assay results published in PubChem BioAssay.
Active and inactive are the calls of the source.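 Rule for the calls, unless noted: active = fluorescence slope higher than the sample average by over 3 SD (cut at about -0.22 in these data, passing the limit was not always enough); inactive = the rest.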

Tests used:
[1] = inhibitors of TNFa-induced NFkB p65 translocation, primary screen, imaging, HUVEC, MLSMR starter and 10KST1 sets (AID 438;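 active = inhibition above 20% together with a positive visual image hit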;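 note: compound added about 3h40 before a 20 min TNFalpha stimulation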;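 for inhibition: signal is the nuclear over cytoplasmic p65 intensity ratio per well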); settings: HUVEC TNFa-induced p65 nuclear translocation; cell count: measured here: nuclei count (cytotoxicity indicator), at 2.08 µM unless noted; inhibition: at 2 µM, stronger effect = higher value unless noted
[2] = endothelial E-selectin expression blockers – imaging, HUVEC, immunofluorescence, MLSMR starter and 10KST1 sets, primary screen (AID 487;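 active = visually confirmed hit in the image check and inhibition above 20%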;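 for inhibition: signal is fraction of cell area covered by stained E-selectin grains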;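 for nuclei count: 100% = median nuclei count of all wells on the same plate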); settings: HUVEC TNFalpha-induced E-selectin immunofluorescence imaging, at 2 µM; inhibition: stronger effect = higher value; nuclei count: measured here: cell number, toxicity
[3] = Primary imaging screen for DUSP6 inhibitors that restore phospho-Erk in transfected HeLa cells, chemical complementation (AID 609;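 active = compounds giving at least 50% inhibition in the cell-based MKP-3 phosphatase rescue imaging test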;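 for inhibition: phospho-Erk level distribution per well compared with pooled transfected vehicle control wells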); settings: HeLa MKP-3 transfected, phospho-Erk imaging KS statistic, at 10 µM
[4] = biological target: Dual specificity protein phosphatase 6 (Homo sapiens) (UniProt Q16828); assay: as above; settings: HeLa MKP-3 transfected, phospho-Erk imaging KS statistic, at 10 µM, stronger effect = higher value
Chain of Dual specificity protein phosphatase 6 (Homo sapiens) (Q16828 whole entry, looked up): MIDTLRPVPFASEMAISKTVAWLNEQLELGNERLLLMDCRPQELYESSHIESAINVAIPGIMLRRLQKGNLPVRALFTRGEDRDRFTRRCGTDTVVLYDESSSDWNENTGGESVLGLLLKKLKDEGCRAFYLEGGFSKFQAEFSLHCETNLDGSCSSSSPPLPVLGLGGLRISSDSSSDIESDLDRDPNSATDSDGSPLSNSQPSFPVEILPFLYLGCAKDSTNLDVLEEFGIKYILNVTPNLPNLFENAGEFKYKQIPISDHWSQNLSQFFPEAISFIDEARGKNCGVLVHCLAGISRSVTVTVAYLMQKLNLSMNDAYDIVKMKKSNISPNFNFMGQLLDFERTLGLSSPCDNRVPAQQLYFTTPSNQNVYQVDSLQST

[5] = biological target: Voltage-gated potassium channel subunit beta-2 (Rattus norvegicus) (UniProt P62483); assay: inhibitors of rat Kvbeta2 reductase activity – biochemical, NADPH fluorescence, primary screen (AID 622); settings: recombinant KvBeta, 4-cyanobenzaldehyde reduction, at 10 µM, stronger effect = higher value;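 note: slope of raw intensity against log time taken from 70 to 1610 s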
Chain of Voltage-gated potassium channel subunit beta-2 (Rattus norvegicus) (P62483 whole entry, looked up): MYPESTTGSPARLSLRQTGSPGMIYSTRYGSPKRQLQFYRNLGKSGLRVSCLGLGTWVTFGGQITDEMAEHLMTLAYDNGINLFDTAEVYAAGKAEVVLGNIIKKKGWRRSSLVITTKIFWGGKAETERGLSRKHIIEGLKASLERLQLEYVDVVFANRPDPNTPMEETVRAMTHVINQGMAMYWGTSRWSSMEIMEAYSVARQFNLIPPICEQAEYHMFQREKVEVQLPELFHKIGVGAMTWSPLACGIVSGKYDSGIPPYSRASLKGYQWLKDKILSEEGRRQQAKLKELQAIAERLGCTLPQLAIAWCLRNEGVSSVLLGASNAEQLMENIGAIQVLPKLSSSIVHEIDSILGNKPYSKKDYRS

[6] = biological target: Voltage-gated potassium channel subunit beta-2 (Rattus norvegicus) (UniProt P62483); assay: enhancers of rat Kvbeta2 NADPH turnover – biochemical, NADPH fluorescence, primary screen (AID 623;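 active = NADPH fluorescence slope more negative than the mean of all samples by about 3 SD, 99.7% confidence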;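 note: fluorescence intensity change per second fitted from 20 to 320 s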); settings: Recombinant KvBeta, NADPH fluorescence decrease slope, 10 min; at 10 µM; stronger effect = lower value
[7] = biological target: Muscarinic acetylcholine receptor M4 (Homo sapiens) (UniProt P08173); assay: M4-linked GIRK flux change, two-sided – cell-based, HEK293 M4/GIRK, thallium flux, BTC-AM, M4 allosteric agonist project, primary screen (AID 625;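 active = fluorescence slope after compound addition differing from the mean of all tested samples at 99.7% confidence, mostly higher but some lower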;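 note: thallium influx through GIRK channels coupled to M4 in HEK293 cells with BTC-AM dye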); settings: at 10 µM, actives lie on both sides
Chain of Muscarinic acetylcholine receptor M4 (Homo sapiens) (P08173 whole entry, looked up): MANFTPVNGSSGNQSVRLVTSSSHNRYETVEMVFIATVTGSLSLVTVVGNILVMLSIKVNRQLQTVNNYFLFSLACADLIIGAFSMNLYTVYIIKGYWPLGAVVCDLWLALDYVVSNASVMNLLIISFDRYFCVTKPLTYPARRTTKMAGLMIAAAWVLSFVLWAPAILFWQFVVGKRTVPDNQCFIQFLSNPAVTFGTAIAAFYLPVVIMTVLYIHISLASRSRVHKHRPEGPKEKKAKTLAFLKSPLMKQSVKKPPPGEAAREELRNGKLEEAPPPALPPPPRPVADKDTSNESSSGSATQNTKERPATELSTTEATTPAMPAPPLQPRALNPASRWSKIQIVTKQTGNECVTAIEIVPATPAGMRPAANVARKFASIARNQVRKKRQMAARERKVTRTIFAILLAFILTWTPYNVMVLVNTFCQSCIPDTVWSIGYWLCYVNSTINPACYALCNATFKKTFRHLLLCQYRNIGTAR

[8] = inhibitors of larval lipid processing in zebrafish, primary screen, whole organism, PED6 fluorescence, gall bladder and intestine (AID 686;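 active = a full or partial loss of lipid-probe fluorescence in the fish gall bladder, intestine or both, judged by eye; inactive = no fluorescence loss, or compound toxic to the fish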;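 note: larvae 5 to 7 days old with five fish per well; signal comes from phospholipase A2 cleavage of quenched PED6 carried via bile; overnight exposure to compound and PED6 before scoring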); settings: Zebrafish larvae PED6 lipid processing, fluorescence scoring
[9] = loss of swimming-algae plug formation – whole organism, Chlamydomonas reinhardtii, WT vs cilia-less mutant, absorbance, 96-well, primary screen (AID 463189;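 active = inhibition at or above 50% relative to wild type and mutant plate controls; inactive = inhibition below 50%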;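 note: 0% = wild type cc124 cells in DMSO and 100% = ciliumless bld1 mutant cells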); settings: Chlamydomonas reinhardtii gravitaxis, OD600 absorbance, 2 days; at 10 µM; stronger effect = higher value
[10] = reduction of polyQ htt aggregates in cells – imaging, exon1htt(103Q)mCFP cells, high-content imaging, primary screen (AID 483;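 active = visual image review flags a hit and inhibition of aggregation exceeds 20%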;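 note: compound exposure lasted 3 days before fixation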;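 for nuclei count: percent of the per-plate median nuclei count of sample wells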); settings: exon1htt(103Q)mCFP cell line, aggregate imaging, at 2 µM; inhibition of aggregation: stronger effect = higher value; nuclei count: measured here: cell count, toxicity
[11] = biological target: Alpha-2C adrenergic receptor (Homo sapiens) (UniProt P18825); assay: compounds altering alpha2C-coupled GIRK flux – cell-based, HEK293 alpha2C/GIRK1/2, thallium flux, primary screen (AID 624;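 active = fluorescence slope after compound addition differing from the mean of all screened samples at 99.7% confidence, in either direction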;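 note: slope of fluorescence ratio to pre-addition baseline per second over 15 to 24 s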); settings: thallium flux BTC fluorescence, at 10 µM, actives lie on both sides
Chain of Alpha-2C adrenergic receptor (Homo sapiens) (P18825 whole entry, looked up): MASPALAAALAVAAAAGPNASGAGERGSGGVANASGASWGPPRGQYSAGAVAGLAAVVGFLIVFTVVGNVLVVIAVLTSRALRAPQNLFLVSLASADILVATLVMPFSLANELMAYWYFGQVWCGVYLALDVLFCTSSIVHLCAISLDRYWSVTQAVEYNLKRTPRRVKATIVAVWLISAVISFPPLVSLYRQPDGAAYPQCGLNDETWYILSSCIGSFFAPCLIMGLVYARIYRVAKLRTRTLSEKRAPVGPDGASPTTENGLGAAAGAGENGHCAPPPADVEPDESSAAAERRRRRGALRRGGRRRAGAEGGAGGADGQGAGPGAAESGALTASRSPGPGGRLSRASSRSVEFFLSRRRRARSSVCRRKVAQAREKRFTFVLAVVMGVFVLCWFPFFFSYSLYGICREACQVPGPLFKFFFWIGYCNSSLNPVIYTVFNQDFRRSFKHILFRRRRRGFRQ

[12] = blockers of RIG-like receptor reporter activation – cell-based, Sendai virus stimulus, luciferase, 10K MLSCN set, TLR/RLR signaling modifier project, primary screen (AID 602276;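 active = inhibition at or above 50% at 10 µM; inactive = inhibition below 50%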;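 note: firefly luciferase from ISG56 promoter only with Renilla not read in this screen; 0% = Sendai virus plus DMSO and 100% = medium plus DMSO without virus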); settings: HEK293 RL24 IRF3 luciferase reporter, at 10 µM, stronger effect = higher value
[13] = TLR3 IRF3 reporter activation blockers – cell-based, poly I:C stimulus, luciferase, 10K MLSCN set, primary screen (AID 602277;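 active = inhibition of the reporter signal at or above 50%; inactive = inhibition below 50%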); settings: HEK293-TLR3 RL24 IRF3 luciferase reporter, at 10 µM, stronger effect = higher value
[14] = measured here: cell density z-score
[15] = measured here: nuclear c-Myc green intensity z-score
[16] = measured here: nuclear pErk red intensity z-score, stronger effect = higher value

Row | Compound | cell count [1] | inhibition [1] | inhibition [2] | nuclei count [2] | z-score [3, 14] | z-score [3, 15] | z-score [3, 16] | inhibition [4] | fluorescence slope [5] | NADPH fluorescence slope [6] | fluorescence slope [7] | outcome [8] | inhibition [9] | inhibition of aggregation [10] | nuclei count [10] | slope [11] | inhibition [12] | inhibition [13]
1 | CCCCc1nc(N2CCNCC2)c(C#N)c2c1CSC(C)(C)C2 | 519 | -12.8% (inactive) | -143% (inactive) | 135% | 0.415 | -0.261 | 0.643 | 7.42% (inactive) | -0.49 (inactive) | -0.000122 (inactive) | 0.00482 (inactive) | inactive | 55.2% (active) |  |  |  |  | 
2 | O=c1[nH]c(=O)n(-c2ccc(F)cc2)c(O)c1C=Nc1ccccc1N1CCCC1 | 459 | -0.3% (inactive) | -109% (inactive) | 118% |  |  |  |  | -0.0108 (inactive) | 1.9e-06 (inactive) |  |  |  | -4.4% (inactive) | 112% | 0.00376 (inactive) | 3.89% (inactive) | 14.6% (inactive)
3 | OC(c1ccc(F)cc1)C(c1ccccc1)N1CCOCC1 (centres undefined) | 679 | 2.9% (inactive) | 8% (inactive) | 153% | -0.0994 | 1.62 | 0.344 | -13.3% (inactive) | -0.427 (inactive) | -3.5e-05 (inactive) | 0.00525 (inactive) | inactive | -7.5% (inactive) |  |  |  |  | 
4 | CCOC(=O)C1=C(C)OC(N)=C(C(=O)OCC)[C@@]12C(=O)N(CC(N)=O)c1ccccc12 | 465 | -6.3% (inactive) | -219% (inactive) | 186% | -0.479 | -0.527 | -0.153 | -0.624% (inactive) | -0.445 (inactive) | -5.7e-05 (inactive) | 0.00512 (inactive) | inactive | 5.83% (inactive) |  |  |  |  | 
5 | CCc1nc(N2CCNCC2)c(C#N)c2c1CSC(C)(C)C2 | 652 | 3% (inactive) | -79.8% (inactive) | 159% | -1.09 | -0.257 | 0.497 | 1.12% (inactive) | -0.474 (inactive) | -1.6e-05 (inactive) | 0.00552 (inactive) | inactive | 15% (inactive) |  |  |  |  | 
6 | COc1ccc(C2SCC(=O)Nc3c2c(=O)[nH]n3C2CCCCC2)cc1 (centres undefined) | 380 | -8.8% (inactive) | -197% (inactive) | 138% | 0.845 | -1.45 | -0.612 | 14% (inactive) | -0.479 (inactive) | -0.000101 (inactive) | 0.00663 (inactive) | inactive | 6.02% (inactive) |  |  |  |  | 
7 | CCOc1c(P(=S)(N(C)C)N(C)C)c(C)nn1-c1ccccc1 | 305 | -5.2% (inactive) | -3.3% (inactive) | 112% |  |  |  |  | -0.345 (inactive) | 8e-06 (inactive) |  |  |  | 4.6% (inactive) | 108% | 0.0033 (inactive) | 13.8% (inactive) | 16.7% (inactive)
8 | COc1ccc(CC[n+]2cc(/N=C(\C)[O-])on2)cc1OC | 648 | -23.5% (inactive) | 48.2% (inactive) | 95.3% |  |  |  |  | -0.574 (inactive) | 6e-06 (inactive) |  |  |  | -6% (inactive) | 130% | 0.00583 (inactive) | 7.77% (inactive) | 25.3% (inactive)
9 | CCCCN1C(=O)NC(=O)C2(Cc3c(nc4c(C)cccn4c3=O)N3CCc4ccccc4C32)C1=O (centres undefined) | 373 | -0.5% (inactive) | -176% (inactive) | 111% |  |  |  |  | -0.482 (inactive) | -4.8e-05 (inactive) |  |  |  | -11.7% (inactive) | 106% | 0.0045 (inactive) | 14% (inactive) | 32.3% (inactive)
10 | Cc1ccccc1-n1c(O)c(C=NCCN2CCOCC2)c(=O)[nH]c1=O | 335 | -9.5% (inactive) | -110% (inactive) | 135% |  |  |  |  | -0.432 (inactive) | -2.7e-05 (inactive) |  |  |  | -8.6% (inactive) | 138% | 0.00516 (inactive) | 1.33% (inactive) | -0.798% (inactive)
11 | C=CCn1c(O)c(C(C)=Nc2ccc(N(CC)CC)cc2)c(=O)[nH]c1=O | 327 | 2.5% (inactive) | -33.7% (inactive) | 109% |  |  |  |  | -0.492 (inactive) | 2.3e-05 (inactive) |  |  |  | -15.3% (inactive) | 102% | 0.00389 (inactive) | 21.7% (inactive) | 25.5% (inactive)
12 | CCN(CC)CCN=Cc1c(O)n(CCC2=CCCCC2)c(=O)[nH]c1=O | 677 | -6% (inactive) | 5.2% (inactive) | 104% |  |  |  |  | -0.618 (inactive) | -1.2e-05 (inactive) |  |  |  | -1.5% (inactive) | 94.9% | 0.00557 (inactive) | -53.3% (inactive) | -117% (inactive)
13 | CC(C)(C)P(=O)(c1ccncc1)N1CCCC1 (centres undefined) | 520 | -2.4% (inactive) | -21% (inactive) | 115% |  |  |  |  | -0.275 (inactive) | -4.3e-05 (inactive) |  |  |  | -2.3% (inactive) | 113% | 0.00562 (inactive) | 14.9% (inactive) | 22.7% (inactive)
14 | CCCCCCOc1ccc(CN2CCN(C)CC2)cc1 | 302 | -5% (inactive) | -127% (inactive) | 128% |  |  |  |  | -0.46 (inactive) | -0.000138 (inactive) |  |  |  | 2.1% (inactive) | 107% | 0.00769 (inactive) | 25.8% (inactive) | 8.4% (inactive)
